Bioassay records from PubChem.
AI-2 QS modul: Vibrio harveyi AI-2 quorum sensing modulation; Vibrio harveyi JMH597 AI-2 luminescence/OD600 ratio, 9 h; hits give low values; strain lacks LuxN and CqsS sensors; 0 = neutral-control median; activity change, % at 7.5 µM; hit rate 0.4% among 300,000; AID 2094; in the data active means activity change below about -75%, passing the limit was not always enough;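 further: luminescence divided by OD600 gain over 9 h not by final OD600 alone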
AHR activator: activators of human aryl hydrocarbon receptor. activation, % at 5 µM. AID 2796. hit rate 2.5% among 320,000. AHR-responsive luciferase reporter cells, luminescence; in the data active means activation above about 47%
SUMO Mot1 rescue: blocks SUMOylation pathway, rescuing yeast Mot1-301 growth; AID 2716; hit rate 1% among 320,000; growth rescue, % at 18.8 µM; S. cerevisiae Mot1-301 growth rescue, ATP luminescence, 38.5C; percent above DMSO median, 100 means doubled;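 active means every valid replicate shows activation above 250% relative to neutral control wells; inactive means the rest, any valid replicate at or below 250%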
H9c2 protect: modulators protecting cardiomyocytes from myocardial damage; H9c2 cardiomyocytes, H2O2 injury protection, ATPLite, 2 h; protection from H2O2 cell death, % at 20 µM; hit rate 0.63% among 360,000; AID 588492;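 active means compounds giving at least 50% protection of heart cells from peroxide-induced death in the single-dose screen, raw or plate-pattern-corrected value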
NTR1 agonist: activates human neurotensin receptor 1. P30989. NTR1-U2OS beta-arrestin-GFP spot imaging, agonist mode. activation, % at 20 µM. hit rate 0.17% among 330,000. AID 493036;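 active means activation at or above 40% of the spot to cytoplasm intensity ratio, with at least 20 cells analyzed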
Target sequence (P30989 whole entry, looked up): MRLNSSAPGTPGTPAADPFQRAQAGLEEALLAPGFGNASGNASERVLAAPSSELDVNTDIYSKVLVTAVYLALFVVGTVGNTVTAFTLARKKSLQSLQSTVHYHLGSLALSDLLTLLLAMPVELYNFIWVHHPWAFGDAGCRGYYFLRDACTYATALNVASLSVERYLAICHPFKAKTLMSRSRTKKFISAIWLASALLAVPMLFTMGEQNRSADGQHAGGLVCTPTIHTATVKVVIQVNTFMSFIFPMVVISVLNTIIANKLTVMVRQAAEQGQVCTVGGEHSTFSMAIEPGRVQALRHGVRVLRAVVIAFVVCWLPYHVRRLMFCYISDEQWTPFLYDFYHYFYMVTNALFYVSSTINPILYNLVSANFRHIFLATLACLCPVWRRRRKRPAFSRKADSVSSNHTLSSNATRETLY
GRIN3A LBD mod: modulates the human NR3A ligand-binding domain; NR3A LBD differential scanning fluorimetry, Tm shift; 0% = protein alone, 100% = glycine-bound protein; Tm shift relative to glycine control, % at 25 µM; hit rate 2.5% among 340,000;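 active means melting temperature shift of at least 10% of the positive control shift, at one fixed dose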
Numbers stand for hits; n = inactive; u = inconclusive; x = no result shown. Sampled rows, rich in hits. Any-hit rate of the full collection: about 6.2%.

SMILES	AI-2 QS modul	AHR activator	SUMO Mot1 rescue	H9c2 protect	NTR1 agonist	GRIN3A LBD mod
O=C1c2ccccc2C(=O)N1N(c1ccccc1)c1ccccc1	x	x	x	n	x	16
CN(Cc1ccccc1)C(=O)c1[nH]cnc1C(=O)Nc1cccc(Cl)c1	x	n	n	n	n	n
COc1cc(/C=C(/C(=O)c2cccs2)c2nc3ccccc3[nH]2)cc(OC)c1O	n	114.5	n	n	n	n
Cc1ccc2nc(SCC(=O)Nc3cc(C)on3)[nH]c2c1	n	n	n	n	n	n
CCCCn1c(N)c(N(CC(C)C)C(=O)COC(=O)Cc2c(C)nc3ccccc3c2C)c(=O)[nH]c1=O	n	n	n	n	n	n
Cc1ccc(S(=O)(=O)NCc2ccccc2)cc1C(=O)N1CCCCCCC1	n	n	n	n	n	n
CCOC(=O)c1c(NC(=O)C2C3C=CC(CC3)C2C(=O)O)sc(C)c1C (stereo not given)	n	n	298	n	n	n
CC1CCN(c2ccc(NC(=O)c3ccc([N+](=O)[O-])o3)cc2)CC1	n	n	n	n	42	n
O=C(Cc1cccs1)Nc1ccc(-c2nnc(-c3ccccc3)o2)cc1	n	n	n	n	n	28
O=C(NC(NC(=S)Nc1ccc(Cl)cc1Cl)C(Cl)(Cl)Cl)c1cccc([N+](=O)[O-])c1 (stereo not given)	n	n	n	n	n	20.7
C/C(=N\NC(=O)c1cc(-c2cccc([N+](=O)[O-])c2)n[nH]1)c1ccccc1O	n	n	n	n	x	25.7
S=C(Nc1ccccn1)Nc1ccccc1Cl	n	68	n	n	n	n
O=C(NC(=S)N1CCCc2ccccc21)c1ccccc1	u	n	n	n	n	n
Cc1ccccc1C(=O)N1CCC(C(=O)Nc2ccc(S(=O)(=O)N3C(C)CCCC3C)cc2)CC1 (stereo not given)	x	x	x	n	x	n
CN(C)c1ccc(/C=C(/C(=O)c2ccc(Cl)cc2Cl)n2cncn2)cc1	n	n	308	n	n	n
COc1cc(NC(=O)c2ccc3c(c2)OCO3)c2ncccc2c1	n	66	n	n	n	n
Cc1cc(N2CCCC2)ccc1/C=C1\NC(=S)N(C)C1=O	n	51	n	n	n	n
COc1ccc(S(=O)(=O)N2CCOC2CNC(=O)C(=O)NCc2ccccn2)cc1OC (stereo not given)	x	x	x	n	x	x
Cc1ccc(OCC(=O)NNC(=O)c2ccc(NC(=O)C3CC3)cc2)c(C)c1	n	n	n	n	n	28
COC(=O)c1oc2ccccc2c1NC(=O)CN1CCCC1	n	54	n	n	n	n
Cc1ccsc1/C=N/Nc1nc2ccccc2[nH]1	n	x	x	n	x	n
COc1cc(C#N)c(NC(=S)N2CCN(C(=O)c3ccco3)CC2)cc1OC	x	x	x	n	x	x
O=C(COC(=O)CN1C(=O)C2CCCCC2C1=O)Nc1cc(F)ccc1F (stereo not given)	x	x	x	n	n	n
O=CN1Cc2[nH]c3ccccc3c2N(c2ccc(Cl)cc2)C1=O	n	65	n	n	n	n
CCCCCOC(=O)Nc1ccc(S(=O)(=O)Nc2cccc([N+](=O)[O-])c2)cc1	n	n	n	n	n	28
SMILES	AI-2 QS modul	AHR activator	SUMO Mot1 rescue	H9c2 protect	NTR1 agonist	GRIN3A LBD mod
COC(=O)c1cc(NC(=O)CSc2nncn2C)cc(C(=O)OC)c1	n	n	n	n	n	11.2
O=C(COC(=O)c1ccc(F)cc1F)Nc1ccc(Cl)cn1	x	n	n	n	n	n
Nc1ccccc1-c1nnc(-c2ccc(-c3ccccc3)cc2)o1	n	75.8	n	n	n	n
CNC(=O)c1[nH]nc2c1CCc1ccccc1-2	n	n	n	n	n	n
Cc1ccc(NC(=O)C2C3CCC(O3)C2C(=O)O)cc1Cl (stereo not given)	n	n	355	n	n	n
O=C(COc1ccccc1[N+](=O)[O-])Nc1ccccc1N1CCCC1	n	n	n	n	n	16
Cc1ccc(OCC(=O)NCc2n[nH]c(=O)c3ccccc23)cc1	n	n	n	71	n	n
COc1cc(C(C)=O)ccc1OCC(=O)Nc1ccc2nc(C)sc2c1	x	n	n	n	n	n
Cc1cc(CNC[C@H]2O[C@@H](n3ccc(=O)[nH]c3=O)[C@H](O)[C@@H]2O)no1	x	x	x	n	x	x
O=C(CCC(=O)c1cccs1)NCc1cccc(C(F)(F)F)c1	n	n	n	n	n	n
COC(=O)Nc1nc2ccc(-c3n[nH]c(=O)c4ccccc34)cc2[nH]1	n	n	n	68	n	n
COCCN(Cc1ccc(C)cc1)C(=O)[C@H]1O[C@@H](n2cnc3c(N)ncnc32)[C@H](O)[C@@H]1O	x	x	x	n	x	x
COc1ccc(OC)c(Nc2nc(-c3sc(N)nc3C)cs2)c1	n	n	n	n	n	n
COc1ccccc1NS(=O)(=O)c1cc(NC(=O)c2ccc(Cl)nc2)ccc1Cl	n	n	n	n	n	16
CCCCCN(C(=O)CCC(=O)OCCOc1cccc(C)c1)c1c(N)n(CCCC)c(=O)[nH]c1=O	x	n	n	n	n	n
O=C(Nc1cccc2cccnc12)c1csc([C@@H]2O[C@H](CO)[C@H](O)[C@H](O)[C@H]2O)n1	x	x	x	n	x	x
CCOC(=O)/C(=C(/C)N)C1CC(=O)NC1=O (stereo not given)	x	x	x	n	x	x
CCC(=O)Nc1cccc(-c2cn3ccccc3n2)c1	n	n	n	n	n	n
CC1(C)CN(C(Cc2ccccc2)C(N)=O)C1=O (stereo not given)	n	n	n	n	n	n
Oc1ccccc1-c1nnc(COc2ccc(Cl)cc2Cl)o1	n	n	n	n	n	n
O=[N+]([O-])c1c(Nc2cccc(O)c2)cc(Cl)c2nonc12	-219	n	n	n	n	n
COc1ccc(C(=O)C2CCCN(Cc3cn[nH]c3-c3ccccc3)C2)cc1OC (stereo not given)	n	n	n	n	n	n
NC1CCN(c2c(F)cc3c(=O)c(C(=O)O)cn(C4CC4)c3c2Cl)C1 (stereo not given)	-88	n	n	n	n	n
CC(C)(C)c1ccc(C(=O)Nc2ncn[nH]2)cc1	n	70	x	n	n	n
COc1cc(-c2cc3nc4ccccc4n3c(N)c2C#N)cc(OC)c1OC	n	n	n	n	n	n
SMILES	AI-2 QS modul	AHR activator	SUMO Mot1 rescue	H9c2 protect	NTR1 agonist	GRIN3A LBD mod
Cc1ccc(/C=N/NC(=O)c2ccc(C(=O)N/N=C/c3ccc(C)s3)o2)s1	n	n	n	n	n	28.3
Cc1ccc(S(=O)(=O)NCCC2=CCCCC2)cc1C(N)=O	n	n	n	n	n	n
Cn1c(CNC(=O)c2ccco2)nnc1SCC(=O)Nc1ccccc1Cl	n	n	n	n	n	13
COc1ccc(NC(=S)N2CCN(S(=O)(=O)c3ccccc3)CC2)cc1	n	x	n	n	n	n
COc1ccc(C(=O)NCCc2nnc3ccc(SCC(=O)N4CCCC4)nn23)cc1	n	n	n	n	n	n
CCC(ONc1ccccc1C(F)(F)F)(C(=O)NN(C)C)c1ccccc1 (stereo not given)	x	n	n	52.7	n	n
COc1ccccc1C(=O)NC(C)c1ccc(-n2ccnc2)cc1 (stereo not given)	n	60.3	n	n	n	n
Cn1nc2c3cc(F)ccc3n(Cc3ccc(F)cc3)cc-2c1=O	n	n	n	n	n	n
CC(C)(C)c1csc(N(CCC#N)CCC#N)n1	n	n	n	n	n	14
